# Reference: PubChem BioAssay
# Activity calls are given as the source filed them.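 How the source made its calls: active means inhibition above 20% together with a positive visual image hit; inconclusive means visual image hit but inhibition not above 20%; inactive means no visual image hit.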
# Assay: inhibitors of TNFa-induced NFkB p65 translocation, primary screen, imaging, HUVEC, MLSMR starter and 10KST1 sets (AID 438);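 further: compound added about 3h40 before a 20 min TNFalpha stimulation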;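 on inhibition: signal is the nuclear over cytoplasmic p65 intensity ratio per well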
# Conditions: HUVEC TNFa-induced p65 nuclear translocation; cell count: measured here: nuclei count (cytotoxicity indicator), at 2.08 µM; inhibition: at 2 µM, stronger effect = higher value, 0% TNFa-plus-vehicle, 100% no-TNFa wells
SMILES,cell count,inhibition
CCOC(=O)N1CCN(C(=O)CN(Cc2ccccc2)S(=O)(=O)c2ccc(OC)c(C)c2)CC1,320,-2.3% (inactive)
COC(=O)c1ccc(COC(=O)c2c(C)nn(Cc3ccccc3Cl)c2Cl)o1,431,-20.9% (inactive)
O=C(Nc1cccnc1)c1cc2c(ccc3ccccc32)o1,489,8.1% (inactive)
Clc1ccc(OCc2nnc(SCCN3CCCCC3)n2Cc2ccco2)cc1,587,-2.7% (inactive)
O=C(/C=C/N1CCOCC1)c1ccc(-c2ccccc2)cc1,617,-4.7% (inactive)
COc1cccc(N2C(=O)N(c3ccccc3Cl)C3CS(=O)(=O)CC32)c1 (stereo not drawn),366,-0.4% (inactive)
O=C(NCc1cccs1)c1cc2c(s1)CS(=O)(=O)C2,618,-3% (inactive)
CC(C)CC(c1nnnn1C(C)(C)C)N1CCN(C2CCCC2)CC1 (stereo not drawn),487,7.1% (inactive)
Cc1cc(C(=O)COC(=O)CCc2nc3ccccc3s2)c(C)n1C,170,-10.5% (inactive)
Cc1cc(C)n2nc(SCC(=O)N(C)Cc3ccccc3)nc2n1,407,7.4% (inactive)
CCCCCCC(c1c(C)n(C)n(-c2ccccc2)c1=O)c1c(C)n(C)n(-c2ccccc2)c1=O,272,-12.6% (inactive)
c1ccc2c(-c3nc(-c4ccncc4)no3)cccc2c1,313,-1.1% (inactive)
CNC(=O)c1ccc2nc(NC(C)=O)sc2c1,382,-10.3% (inactive)
O=C(c1ccccc1)c1ccc(N2CCNCC2)cc1,395,4.3% (inactive)
